# The campaign covered roughly 420,000 compounds. About 64,000 (15%) were called active. Not shown: some 27% with an inconclusive outcome. Not all results are given here. A number with no mark means an inactive call. Calls come from the whole dose curve; as a rule, active = well fitted inhibition curve with a large enough effect; inconclusive = small, poorly fitted or top-dose-only effect; inactive = flat fitted curve, though single readings scatter.
# Test: qHTS for Inhibitors of human tyrosyl-DNA phosphodiesterase 1 (TDP1): qHTS in cells in absence of CPT; note: nearly all actives have a fitted effect of over 55% in size
# Details: DT40 Tdp1-/- hTDP1 cells, no CPT, ATP luminescence, 48 h; activity change, negative = growth inhibition: at 46.2 µM (top of the series)
# Procedure, shortened: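 Chicken DT40 Tdp1-/- cells complemented with human TDP1, screened without camptothecin (DMSO vehicle only), 400 cells/well. Compounds pin-transferred, cells incubated at 37 °C for at least 48 hr. Growth read as ATP-dependent luminescence (CellTiter-Glo, 30 min at RT).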
# % is set by controls: 0 for no effect and ±100 for the full control effect; potency is the fitted concentration of half-maximal effect.
Compound,"activity change, negative = growth inhibition",Potency
CC(=O)NC(CC(=O)Nc1nc(-c2ccccc2)c(C(C)=O)s1)c1ccccc1 (centres undefined),-17.4%,–
COc1ccc(NC(=O)c2cc3cc(C)ccc3n2C)cc1,-27.1%,–
CC(C)C[C@H](NC(=O)C1CCC(CNC(=O)[C@@H]2CCCN2C(=O)OC(C)(C)C)CC1)C(=O)O (some centres undefined),-8.04%,–
CC(C)(C)NC(=O)CSC(=Nc1ccccc1F)NC#N,–,16.4 µM (active)
CC(=O)Nc1c(-c2ccc(C)cc2)nc2ccc(Cl)cn12,17.1%,–
CN(C)c1nc(N)nc(Cn2nnc(-c3ccc(C(F)(F)F)cc3)n2)n1,-22.4%,–
O=C(O)COc1ccc(/C=N/O)cc1Br,-14.4%,–
CN(C)c1ccc(C=Nc2ccc(/C=C/c3ccnc4ccccc34)cc2)cc1,–,17.8 µM (active)
O=C1[C@H]2[C@@H](c3ccc(C(F)(F)F)cc3)N[C@]3(CCCN(Cc4ccc(Br)cc4)C3=O)[C@H]2C(=O)N1Cc1ccccc1,–,23.1 µM (active)
CCOC(=O)C1C(C)C(C(C)(C)C)N(S(=O)(=O)c2ccc(C)cc2)C1c1ccccc1 (centres undefined),–,16.4 µM (active)
O=C(NCCN1CCOC1=O)C1CCC(=O)N(CCc2ccc(Cl)cc2)C1 (centres undefined),2.23%,–
CC1CN(C2CCN(C(=O)COc3ccccc3)CC2)CC(C)O1 (centres undefined),-11.5%,–
Cc1nc2c(OCc3ccc(Cl)cc3Cl)cccn2c1N(C)CC1CC1,–,16.4 µM (active)
CCOc1c(OC)cc(C2C(C#N)=C(N)Oc3n[nH]c(-c4ccncc4)c32)cc1OC (centres undefined),-6.03%,–
N#CCCC(C#N)(c1cccnc1)N1CCOCC1 (centres undefined),-1.39%,–
CN(CC(=O)Nc1c(Cl)cccc1Cl)C(=O)CC1OC(=O)c2ccccc21 (centres undefined),2.57%,–
CCN(CC)c1ccc(/C=N/Nc2nc(C)cc(C)n2)c(O)c1,–,3.26 µM (active)
CCCCCCCCCCCCN1C(=O)CSC1c1cccnc1 (centres undefined),–,16.4 µM (active)
O=C(Nc1cccc(-c2nc3ccccc3o2)c1)c1cccc(Br)c1,–,20.6 µM (active)
CCCNC(=O)COc1coc(CN2CCN(Cc3ccccc3)CC2)cc1=O,11.7%,–
CSc1ncccc1C(=O)Nc1nc2ccc(F)cc2s1,-12%,–
CCOC(=O)CC1=CC(=O)Nc2ccccc2N1,-11.6%,–
C=CCc1cccc2cc(C(=O)OCC)c(=O)oc12,-20%,–
CCOC(=O)c1ccc(NC(=O)c2c(NCc3ccccc3)[nH]c(=O)[nH]c2=O)cc1,8.57%,–
CC(C)CNS(=O)(=O)c1ccc(OCC(=O)Nc2ccc3c(c2)OCO3)c(Cl)c1,2.5%,–

Compound,"activity change, negative = growth inhibition",Potency
CC1(C)C2CC=C(/C=N/NC(=O)C3CC3)C1C2 (centres undefined),-4.07%,–
CCc1ccc(C(=O)OCC(=O)Nc2cccc(S(=O)(=O)NC3=NCCCCC3)c2)cc1,-16.1%,–
Cc1ccc(NC(=O)c2ccc(Cl)nc2)cc1S(=O)(=O)N1CCOCC1,–,8.2 µM (active)
CCc1nc(SCC(=O)Nc2ccccc2OC)n[nH]1,-4.31%,–
CN1CCN(NC(=O)c2ccc(S(=O)(=O)N3CCCCCC3)cc2)CC1,-18.3%,–
OC[C@@H]1O[C@H](n2cnc3c(SCc4ccccc4)ncnc32)[C@H](O)[C@H]1O,–,11.2 µM (active)
CSCCC(NC(=O)c1ccco1)C(=O)Nc1cc(C)ccn1 (centres undefined),-5.59%,–
Cc1ccc(C(=O)CSc2nnc(Cn3nnc4ccccc43)n2C)cc1,-16.1%,–
COc1ccc(-c2nc3nc(C)cc(C)n3c2Nc2c(C)cccc2C)cc1,–,18.4 µM (active)
CCCOC1CCCN(Cc2cn(C)nc2-c2ccccc2F)C1 (centres undefined),-22.2%,–
CS(=O)(=O)N(CC(=O)N1CCN(c2ccc(F)cc2)CC1)C1CCCCC1,-11.2%,–
O=C(O)c1ccccc1OCc1ccccc1Cl,0.336%,–
Cc1ccc(/C=N/NC(=O)C(NC(=O)c2ccccc2)c2n[nH]c(=O)c3ccccc23)cc1 (centres undefined),-9.86%,–
NC(=O)C1CCCN(CC(=O)N2CCN(c3ccccc3)CC2)C1 (centres undefined),-12.2%,–
Cc1cc([N+](=O)[O-])nn1Cc1ccc(F)cc1,-28%,–
Cc1ccsc1C(=O)OCC(=O)NCCc1ccccc1,1.34%,–
CCC(C(=O)N1CCN(S(=O)(=O)c2sc(C(=O)O)c(C)c2C(=O)O)CC1)c1ccccc1 (centres undefined),21.9%,–
O=C(O)c1ccccc1-c1ccccc1C(=O)Nc1cccc2ccccc12,-2.15%,–
NS(=O)(=O)c1ccccc1NC(=O)c1c(O)c2ccccc2[nH]c1=O,-24.1%,–
CC(C)[C@H](NC(=O)N1c2ccccc2NC(=O)[C@@H]1C(C)C)C(=O)N[C@H](C(=O)O)c1ccccc1,5.29%,–
Cn1nccc1/C=N\NC(=O)c1ccc(Cl)cc1,5.3%,–
CCOC(=O)C1C(c2ccc(O)cc2)NC(=O)NC1(O)C(F)(F)F (centres undefined),16.9%,–
O=C(NCC12CC3CC(C1)CC(CNC(=O)N1CCCC1)(C3)C2)N1CCCC1,-19.6%,–
COc1ccc(CCNC(=O)CSc2nnc(CNC(=O)c3cccs3)o2)cc1OC,-2.7%,–
